Screening data from PubChem BioAssay.
In the library only some 1.6% were active in any assay of this set; here they are far more common.
STAT1 inh: inhibitors of IFN-gamma induced STAT1 signaling; NIH 3T3 STAT1-luciferase reporter, luminescence; inhibition, % at 5.5 µM; 200,000 tested, 0.35% active; AID 920;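 active means inhibition above a set limit, the mean inhibition across all tested compounds plus 3 SD, cut at about 34% in these data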
PPC-1+TRAIL kill: PPC-1 cancer cell killing with TRAIL present; PPC-1 cells + TRAIL, ATPLite viability luminescence; cell killing (% activity), % at 4 µM or 5 µM; 220,000 tested, 0.41% active;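 active means cell killing above 50% in the first pass at 4 µM, then a duplicate retest at 5 µM averaging 50% or more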
STAT3 inh: STAT3 signaling inhibition; U3A cells, IL-6 STAT3-luciferase reporter, luminescence; host cell line lacks STAT1; inhibition, % at 5.5 µM; 190,000 tested, 0.89% active; AID 862;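 active means inhibition above the mean inhibition across all screened compounds plus 3 SD, cut at about 44% in these data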
C8 TRAIL sens: sensitizes caspase-8 expressing cells to TRAIL; NB7+C8 cells + TRAIL, ATPlite viability luminescence; inhibition (viability loss, TRAIL sensitization), % at 10 µM; 360,000 tested, 1% active; AID 624354;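 active means compounds causing at least 50% loss of cell viability in the single-dose screen, relative to plate controls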
Platelet DG rel: platelet dense granule release activity. human platelet-rich plasma, SFLLRN dense granule ATP release, luminescence. inhibition, %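 (compounds screened at 7.5 µM in platelet-rich plasma)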. 300,000 tested, 0.22% active;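 active means mean replicate score, as percent of positive control, at or above 50; inconclusive means mean below 50 but at least one replicate at or above 50; inactive means mean and every replicate below 50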
PPC1 cytotox: PPC-1 cell cytotoxicity | shares compounds with PPC-1+TRAIL kill | PPC-1 viability, ATPlite luminescence, overnight | cytotoxicity, % at 5 µM | 1,200 tested, 50% active | AID 1447;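 active means reconfirmed compounds whose average cytotoxicity reaches 50% or more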
Of the large screens only hits and unclear results are named; the others gave an inactive call (follow-up assays come after a bar, where shown).

O=c1[nH]cnc2c1ncn2C1OC(CO)CC1F (centres undefined)	none (no result: STAT1 inh, PPC-1+TRAIL kill, STAT3 inh, Platelet DG rel)
COc1cc(/C=C(/C(=O)c2cccs2)c2nc3ccccc3[nH]2)cc(OC)c1O	none | PPC1 cytotox inactive
COc1cccc(C(=O)OCC(=O)NC23CC4CC(CC(C4)C2)C3)c1	none (no result: STAT1 inh, PPC-1+TRAIL kill, STAT3 inh, Platelet DG rel)
Nc1sc2c(c1C(=O)NCCc1ccccc1)CCCC2	none (no result: STAT1 inh, PPC-1+TRAIL kill, STAT3 inh, Platelet DG rel)
c1ccc2c(c1)cnc1ccccc12	none (no result: STAT1 inh, STAT3 inh)
CC(C)(C)S(=O)N1Cc2cc(C(=O)N[C@@H]3CCN(Cc4ccccc4)C3)nc(-c3cccc(-c4cc5ccccc5o4)c3)c2[C@@H]1CCO (some centres undefined)	none (no result: STAT1 inh, PPC-1+TRAIL kill, STAT3 inh, Platelet DG rel)
CC(=O)Nc1ccc2cnn(C(C)=O)c2c1	none (no result: STAT1 inh, PPC-1+TRAIL kill, STAT3 inh, Platelet DG rel)
Cc1ccccc1NC(=O)c1ccc2c(c1)OCCO2	none | PPC1 cytotox inactive
Cc1cc(S(=O)(=O)c2ccc(Cl)cc2)nc(S(=O)(=O)c2ccc(Cl)cc2)c1C#N	none (no result: STAT1 inh, PPC-1+TRAIL kill, STAT3 inh, Platelet DG rel)
COc1ccc(C2=Nc3ccccc3N(C(=O)c3ccc4ncccc4c3)C2C(=O)NC2CCCC2)cc1 (centres undefined)	none (no result: STAT1 inh, PPC-1+TRAIL kill, STAT3 inh, Platelet DG rel)
O=C(CSc1nnc(-c2cccs2)o1)NCC1CN(Cc2ccccc2)CCO1 (centres undefined)	none | PPC1 cytotox inactive
Cc1csc(NC(=O)c2cn3ccccc3n2)n1	STAT1 inh 65, PPC-1+TRAIL kill 80, STAT3 inh 96, C8 TRAIL sens 85, Platelet DG rel 57 | PPC1 cytotox 78
Fc1ccc(-c2cnn3c(-c4ccncc4)ccnc23)cc1	C8 TRAIL sens 54 | PPC1 cytotox inactive
CCCCOCCCNC(=O)C[C@@H]1C[C@@]2(C(=O)OCC)CCCC=C2N(Cc2ccc3c(c2)OCO3)C1=O	none (no result: STAT1 inh, PPC-1+TRAIL kill, STAT3 inh, Platelet DG rel)
CC(C)Cc1nnc(NC(=O)c2ccc(N3CCCC3=O)cc2)s1	none (no result: STAT1 inh, PPC-1+TRAIL kill, STAT3 inh)
O=S(=O)(NCc1ccc(F)cc1)c1ccccc1Br	none (no result: STAT1 inh, PPC-1+TRAIL kill, STAT3 inh, Platelet DG rel)
COc1cc(/C=C(/C#N)c2nc3ccccc3[nH]2)ccc1OCC(=O)Nc1ccccc1C	C8 TRAIL sens 87 (no result: Platelet DG rel) | PPC1 cytotox inactive
CN1CCN(c2ccc(S(=O)(=O)N3CCCCC3)cc2NC(=O)/C=C/c2ccc(OC(F)F)cc2)CC1	none (no result: STAT1 inh, PPC-1+TRAIL kill, STAT3 inh)
O=C(Nc1nc2cc3c(cc2s1)OCCO3)c1ccc(N2C(=O)CCC2=O)cc1	none (no result: STAT1 inh, STAT3 inh)
O[C@@H]1CN(Cc2cccs2)[C@@H](c2ccccc2)C[C@H]1n1cc(-c2ccc(F)cc2)nn1	none (no result: STAT1 inh, PPC-1+TRAIL kill, STAT3 inh, Platelet DG rel)
CCN(CC)c1ccc(N=Cc2cc(Br)ccc2O)cc1	none | PPC1 cytotox inactive
Cc1cc(/C=N/Nc2ncnc(N)c2[N+](=O)[O-])c(C)n1-c1ccccc1	PPC-1+TRAIL kill 86, C8 TRAIL sens 85, Platelet DG rel 67 (no result: STAT1 inh, STAT3 inh) | PPC1 cytotox 87
Cc1ccc(NC(=O)Nc2nnc(-c3ccccc3)o2)cc1	none
CC(C)c1cc(CN2C(C)COCC2C)cc(C(C)C)c1O (centres undefined)	none (no result: STAT1 inh, PPC-1+TRAIL kill, STAT3 inh, Platelet DG rel)
CCOC(=O)c1cnc2c(N=Nc3ccccc3)c(N)nn2c1N	PPC-1+TRAIL kill 58.2, C8 TRAIL sens 68.6 | PPC1 cytotox 59.0
CS(=O)(=O)N(Cc1ccc(Cl)cc1)c1ccc(C(=O)NCCC2=CCCCC2)cc1	none
COc1ccc(OC)c(C(O)c2ncc(-c3ccccc3OC)[nH]2)c1 (centres undefined)	none (no result: STAT1 inh, PPC-1+TRAIL kill, STAT3 inh, Platelet DG rel)
CCOC1=C2CN(S(=O)(=O)c3ccc(C)cc3)[C@H](c3cccc4ccccc34)C[C@H]2[C@H]2C(=O)N(c3ccccc3)C(=O)[C@H]2C1	none (no result: STAT1 inh, PPC-1+TRAIL kill, STAT3 inh, Platelet DG rel)
CC(=O)CSc1nnc(-c2ccc3c(c2)OCO3)o1	none | PPC1 cytotox inactive
C[C@H](CO)N1C[C@H](C)[C@H](CN(C)S(=O)(=O)c2ccc(Cl)cc2)OCc2ccccc2-c2c(n(C)c3ccccc23)C1=O	none (no result: STAT1 inh, PPC-1+TRAIL kill, STAT3 inh, Platelet DG rel)
CC(=O)Nc1ccc(NC2=C/C(=N/S(=O)(=O)c3cccs3)c3ccccc3C2=O)cc1	STAT1 inh 90, PPC-1+TRAIL kill 73, STAT3 inh 66, C8 TRAIL sens 84 | PPC1 cytotox 74
COc1ccc(OC)c(C(=O)/C=C/c2ccccc2C(F)(F)F)c1	none | PPC1 cytotox inactive
Cc1ccsc1/C=C/c1ccc2cccc(O)c2n1	none
CC(=O)Nc1nc2nc(-c3ccccc3)cc(-c3ccccc3)n2n1	none
Cc1ccccc1C(=O)Nc1ccc(C(=O)N/N=C/c2ccncc2)cc1	none (no result: PPC-1+TRAIL kill)
Cc1cc(C)nc(Nc2n[nH]c(-c3ccc(N)cc3)n2)n1	none
CCOC(=O)c1cnc2c(-c3ccccc3)c(C)nn2c1N	none
COC(=O)c1ccc(OCC(=O)c2ccc(O)cc2O)cc1	none | PPC1 cytotox inactive
CCOC(=O)C1(C)CCCCCN1C(=O)c1ccc(C(=O)OC)cc1 (centres undefined)	none (no result: STAT1 inh, PPC-1+TRAIL kill, STAT3 inh, Platelet DG rel)
C[C@H](CO)N1C[C@H](C)[C@@H](CN(C)S(=O)(=O)c2ccc(F)cc2)OCc2cn(nn2)CCCC1=O	none (no result: STAT1 inh, PPC-1+TRAIL kill, STAT3 inh, Platelet DG rel)
CCOC(=O)N1CCC(n2c(=S)[nH]c3ccccc3c2=O)CC1	none | PPC1 cytotox inactive
COc1ccccc1Cc1c(-c2ccc(C#N)cc2)nc2c3ccccc3ccn12	none (no result: STAT1 inh, PPC-1+TRAIL kill, STAT3 inh, Platelet DG rel)
O=C(/C=C\Nc1cccc(F)c1)c1ccc2c(c1)OCO2	STAT1 inh 51, PPC-1+TRAIL kill 74, STAT3 inh 96, C8 TRAIL sens 72 | PPC1 cytotox 71
COc1cccc(-c2cnc(C(O)c3ccc(Cl)c(F)c3)[nH]2)c1 (centres undefined)	none (no result: STAT1 inh, PPC-1+TRAIL kill, STAT3 inh, Platelet DG rel)
Cc1cccc(C)c1NC(=O)C(c1cc2ccccc2o1)N1CCN(C)CC1 (centres undefined)	none (no result: STAT1 inh, PPC-1+TRAIL kill, STAT3 inh, Platelet DG rel)
COc1cccc(N2CCN(c3ncnc4c3[nH]c3ccc(F)cc34)CC2C)c1 (centres undefined)	STAT1 inh 68, PPC-1+TRAIL kill 63, STAT3 inh 75, C8 TRAIL sens 95 | PPC1 cytotox 63
CCOC(=O)N1CCN(C(=O)c2nc3ccccc3s2)CC1	none | PPC1 cytotox inactive
CC(=O)c1ccc(N=Nc2ccc(N)cc2)cc1	PPC-1+TRAIL kill 54, C8 TRAIL sens 83 (no result: STAT1 inh, STAT3 inh) | PPC1 cytotox 55
CN[C@@H](CO)C(=O)NC[C@H]1O[C@@H](n2cnc3c(=O)[nH]c(N)nc32)[C@H](O)[C@@H]1O	none (no result: STAT1 inh, PPC-1+TRAIL kill, STAT3 inh, Platelet DG rel)
O=C(CSc1nnc(-c2ccccc2Cl)o1)Nc1ccccn1	PPC-1+TRAIL kill 63, C8 TRAIL sens 52 | PPC1 cytotox 65
Cc1c(C(=O)NNC(=S)NCc2ccc(Cl)cc2)oc2ccccc12	none (no result: STAT1 inh, PPC-1+TRAIL kill, STAT3 inh)
Cn1c(CNC(=O)CCNC(=O)c2cccc(Cl)c2)cc(=O)n(C)c1=O	none (no result: STAT1 inh, PPC-1+TRAIL kill, STAT3 inh)
O=c1c2c(-c3ccccc3)csc2nc2c3ccccc3c(NCCN3CCOCC3)nn12	C8 TRAIL sens 72 | PPC1 cytotox inactive
O=C(c1[nH]c(C(F)(F)F)nc1-c1ccccc1)N1CCC(Cc2ccccc2)CC1	none (no result: STAT1 inh, PPC-1+TRAIL kill, STAT3 inh, Platelet DG rel)
COC(=O)C[C@H]1C=C[C@H](NC(=O)Nc2ccccc2F)[C@@H](CO)O1	none (no result: STAT1 inh, PPC-1+TRAIL kill, STAT3 inh, Platelet DG rel)
O=C(CCCCn1c(=O)c2ccccc2n(Cc2ccc(F)cc2)c1=O)NCc1ccco1	none (no result: Platelet DG rel) | PPC1 cytotox inactive
COc1ccc2nc(SC)c(C#N)cc2c1	none
